# Results taken from ChEMBL document CHEMBL1961873, “Compounds: GSK PKIS; Assays: Nanosyn kinase panel” (2012).
# Experiments:
# [1] = molecular target: Protein kinase C gamma type (Homo sapiens) (UniProt P05129); settings: at 1 µM;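 note: each value is an averaged percent inhibition of the enzyme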
# [2] = molecular target: T1, Protein kinase C iota type (Homo sapiens) (UniProt P41743); settings: at 0.1 µM
# T1 sequence (whole entry): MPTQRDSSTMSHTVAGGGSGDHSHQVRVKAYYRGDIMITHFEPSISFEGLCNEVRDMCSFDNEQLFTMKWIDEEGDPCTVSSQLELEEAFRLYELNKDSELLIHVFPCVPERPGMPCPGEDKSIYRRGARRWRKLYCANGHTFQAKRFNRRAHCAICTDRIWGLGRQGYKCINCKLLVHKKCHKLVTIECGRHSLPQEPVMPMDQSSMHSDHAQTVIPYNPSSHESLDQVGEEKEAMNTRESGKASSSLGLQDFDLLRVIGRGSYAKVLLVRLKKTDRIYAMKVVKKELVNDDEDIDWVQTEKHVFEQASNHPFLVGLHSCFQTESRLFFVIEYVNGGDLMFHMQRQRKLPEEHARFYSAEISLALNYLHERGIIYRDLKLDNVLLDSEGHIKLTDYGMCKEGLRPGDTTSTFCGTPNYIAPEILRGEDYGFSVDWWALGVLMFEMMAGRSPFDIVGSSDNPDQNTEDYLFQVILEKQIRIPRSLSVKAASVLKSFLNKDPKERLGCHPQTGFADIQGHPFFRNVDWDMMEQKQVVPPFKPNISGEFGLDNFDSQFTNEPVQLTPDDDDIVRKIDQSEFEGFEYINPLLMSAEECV
# [3] = molecular target: T1, Protein kinase C iota type (Homo sapiens); settings: at 1 µM
# [4] = molecular target: Protein kinase C theta type (Homo sapiens) (UniProt Q04759); settings: at 0.1 µM
# Protein kinase C theta type (Homo sapiens), sequence (Q04759 whole entry, looked up): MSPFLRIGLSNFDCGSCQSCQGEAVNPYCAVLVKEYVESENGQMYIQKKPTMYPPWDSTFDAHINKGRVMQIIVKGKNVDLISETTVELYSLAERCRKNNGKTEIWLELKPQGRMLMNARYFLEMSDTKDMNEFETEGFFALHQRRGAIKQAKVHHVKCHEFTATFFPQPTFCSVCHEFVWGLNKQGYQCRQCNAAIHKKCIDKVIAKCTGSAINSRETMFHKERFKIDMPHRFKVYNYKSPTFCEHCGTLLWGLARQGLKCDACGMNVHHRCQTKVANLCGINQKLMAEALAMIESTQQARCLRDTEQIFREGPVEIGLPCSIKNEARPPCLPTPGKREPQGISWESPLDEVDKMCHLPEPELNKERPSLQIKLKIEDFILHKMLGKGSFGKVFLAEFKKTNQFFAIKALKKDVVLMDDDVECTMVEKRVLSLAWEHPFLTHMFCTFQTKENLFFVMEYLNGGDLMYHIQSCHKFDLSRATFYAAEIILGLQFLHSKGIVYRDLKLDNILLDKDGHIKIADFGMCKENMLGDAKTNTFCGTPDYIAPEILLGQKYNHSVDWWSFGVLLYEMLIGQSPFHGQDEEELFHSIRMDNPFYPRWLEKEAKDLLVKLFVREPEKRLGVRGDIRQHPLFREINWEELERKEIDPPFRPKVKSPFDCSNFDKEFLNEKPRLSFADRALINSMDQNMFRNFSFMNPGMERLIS
# [5] = molecular target: Protein kinase C theta type (Homo sapiens) (UniProt Q04759); settings: at 1 µM
# [6] = molecular target: Protein kinase C beta type (Homo sapiens) (UniProt P05771); settings: at 0.1 µM
# Protein kinase C beta type (Homo sapiens), sequence (P05771 2-671 limits assumed): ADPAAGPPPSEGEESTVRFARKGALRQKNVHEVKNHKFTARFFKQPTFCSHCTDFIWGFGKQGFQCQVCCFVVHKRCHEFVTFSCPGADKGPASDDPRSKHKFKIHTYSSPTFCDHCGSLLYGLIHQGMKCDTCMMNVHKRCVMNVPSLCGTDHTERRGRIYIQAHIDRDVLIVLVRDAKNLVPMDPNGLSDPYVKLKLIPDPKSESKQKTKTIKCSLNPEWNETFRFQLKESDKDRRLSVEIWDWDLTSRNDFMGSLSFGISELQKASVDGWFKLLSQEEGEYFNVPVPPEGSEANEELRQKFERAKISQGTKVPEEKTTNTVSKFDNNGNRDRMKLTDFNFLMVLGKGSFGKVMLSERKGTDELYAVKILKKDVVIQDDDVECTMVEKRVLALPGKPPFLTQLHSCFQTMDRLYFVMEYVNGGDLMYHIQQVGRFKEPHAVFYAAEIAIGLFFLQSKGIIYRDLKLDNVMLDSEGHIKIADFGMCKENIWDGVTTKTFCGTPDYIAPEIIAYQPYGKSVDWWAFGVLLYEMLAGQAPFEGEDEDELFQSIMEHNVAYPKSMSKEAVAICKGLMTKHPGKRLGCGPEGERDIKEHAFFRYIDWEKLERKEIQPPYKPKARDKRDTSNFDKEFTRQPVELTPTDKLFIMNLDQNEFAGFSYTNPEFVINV
# [7] = molecular target: Protein kinase C beta type (Homo sapiens) (UniProt P05771); settings: at 1 µM
# [8] = molecular target: T2, Serine/threonine-protein kinase D1 (Homo sapiens) (UniProt Q15139); settings: at 0.1 µM
# T2 sequence (whole entry): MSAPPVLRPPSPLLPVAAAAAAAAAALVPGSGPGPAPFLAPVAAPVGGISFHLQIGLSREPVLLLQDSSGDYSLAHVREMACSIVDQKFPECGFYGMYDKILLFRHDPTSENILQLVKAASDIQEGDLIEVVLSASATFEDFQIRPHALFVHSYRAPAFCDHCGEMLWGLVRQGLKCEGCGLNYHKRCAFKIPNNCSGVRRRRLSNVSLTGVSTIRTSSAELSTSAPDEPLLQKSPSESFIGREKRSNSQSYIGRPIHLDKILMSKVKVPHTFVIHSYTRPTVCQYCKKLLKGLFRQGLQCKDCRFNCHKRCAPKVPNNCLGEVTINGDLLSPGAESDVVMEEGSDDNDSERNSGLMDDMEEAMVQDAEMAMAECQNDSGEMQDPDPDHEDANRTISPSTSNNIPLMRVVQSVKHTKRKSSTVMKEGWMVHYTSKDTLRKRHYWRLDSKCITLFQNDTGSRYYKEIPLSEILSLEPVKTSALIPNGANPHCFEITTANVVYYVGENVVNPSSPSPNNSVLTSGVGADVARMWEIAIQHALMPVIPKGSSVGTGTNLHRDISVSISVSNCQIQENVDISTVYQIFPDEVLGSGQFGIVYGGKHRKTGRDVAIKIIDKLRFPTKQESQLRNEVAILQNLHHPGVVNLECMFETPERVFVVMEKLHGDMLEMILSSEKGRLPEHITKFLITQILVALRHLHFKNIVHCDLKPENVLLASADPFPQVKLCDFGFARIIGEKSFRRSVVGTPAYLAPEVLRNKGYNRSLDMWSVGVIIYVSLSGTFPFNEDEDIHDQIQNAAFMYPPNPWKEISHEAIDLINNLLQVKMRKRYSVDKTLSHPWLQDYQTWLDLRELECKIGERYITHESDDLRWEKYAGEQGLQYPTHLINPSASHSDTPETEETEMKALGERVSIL
# [9] = molecular target: T2, Serine/threonine-protein kinase D1 (Homo sapiens); settings: at 1 µM
# [10] = molecular target: T3, Serine/threonine-protein kinase D2 (Homo sapiens) (UniProt Q9BZL6); settings: at 0.1 µM
# T3 sequence (whole entry): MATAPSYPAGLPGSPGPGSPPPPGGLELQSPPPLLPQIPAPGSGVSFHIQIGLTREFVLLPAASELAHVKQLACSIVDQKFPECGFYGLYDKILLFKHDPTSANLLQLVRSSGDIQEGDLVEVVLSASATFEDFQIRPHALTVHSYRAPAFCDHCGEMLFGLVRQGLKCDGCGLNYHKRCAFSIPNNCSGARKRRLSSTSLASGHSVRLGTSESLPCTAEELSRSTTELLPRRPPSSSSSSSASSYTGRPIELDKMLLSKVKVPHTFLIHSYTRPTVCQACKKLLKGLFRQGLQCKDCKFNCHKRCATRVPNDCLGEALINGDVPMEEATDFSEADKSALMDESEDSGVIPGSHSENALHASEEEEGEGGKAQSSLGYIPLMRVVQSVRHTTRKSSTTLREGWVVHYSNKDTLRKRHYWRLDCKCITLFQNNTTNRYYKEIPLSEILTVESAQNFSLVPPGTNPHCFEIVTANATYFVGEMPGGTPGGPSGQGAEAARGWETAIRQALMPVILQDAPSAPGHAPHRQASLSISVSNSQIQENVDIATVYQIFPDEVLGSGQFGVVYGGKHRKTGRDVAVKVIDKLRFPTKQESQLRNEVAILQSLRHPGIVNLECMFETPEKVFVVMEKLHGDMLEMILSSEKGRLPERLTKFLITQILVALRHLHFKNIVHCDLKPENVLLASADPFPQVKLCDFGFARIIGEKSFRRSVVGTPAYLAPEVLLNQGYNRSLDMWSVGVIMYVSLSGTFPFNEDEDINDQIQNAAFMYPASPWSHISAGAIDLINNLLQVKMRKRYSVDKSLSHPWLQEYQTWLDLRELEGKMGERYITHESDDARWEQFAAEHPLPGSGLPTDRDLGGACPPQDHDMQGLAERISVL
# [11] = molecular target: T3, Serine/threonine-protein kinase D2 (Homo sapiens); settings: at 1 µM
# [12] = molecular target: T4, Serine/threonine-protein kinase D3 (Homo sapiens) (UniProt O94806); settings: at 0.1 µM
# T4 sequence (whole entry): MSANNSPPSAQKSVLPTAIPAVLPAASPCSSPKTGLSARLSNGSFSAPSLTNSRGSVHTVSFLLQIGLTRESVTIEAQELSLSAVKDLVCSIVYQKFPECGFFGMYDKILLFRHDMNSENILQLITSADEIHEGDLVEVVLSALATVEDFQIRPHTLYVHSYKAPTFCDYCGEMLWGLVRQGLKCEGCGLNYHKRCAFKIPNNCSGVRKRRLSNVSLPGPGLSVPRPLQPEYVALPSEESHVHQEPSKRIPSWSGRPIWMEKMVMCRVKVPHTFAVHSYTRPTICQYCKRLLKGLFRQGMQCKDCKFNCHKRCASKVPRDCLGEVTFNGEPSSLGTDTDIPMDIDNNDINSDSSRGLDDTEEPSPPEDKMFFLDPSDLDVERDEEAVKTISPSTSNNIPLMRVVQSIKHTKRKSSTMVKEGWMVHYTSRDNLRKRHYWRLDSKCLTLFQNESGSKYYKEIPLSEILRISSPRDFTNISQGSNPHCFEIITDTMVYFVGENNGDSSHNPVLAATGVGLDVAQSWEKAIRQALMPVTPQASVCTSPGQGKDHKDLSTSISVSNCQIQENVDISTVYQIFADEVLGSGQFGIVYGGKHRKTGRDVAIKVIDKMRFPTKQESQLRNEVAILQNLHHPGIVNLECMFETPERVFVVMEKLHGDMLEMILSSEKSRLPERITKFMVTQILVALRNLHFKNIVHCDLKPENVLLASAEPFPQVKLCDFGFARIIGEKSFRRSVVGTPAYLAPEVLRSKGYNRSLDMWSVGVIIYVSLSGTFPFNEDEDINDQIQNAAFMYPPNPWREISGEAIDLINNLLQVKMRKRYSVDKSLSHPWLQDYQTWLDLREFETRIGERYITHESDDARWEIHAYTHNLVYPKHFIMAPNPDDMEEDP
# [13] = molecular target: T4, Serine/threonine-protein kinase D3 (Homo sapiens); settings: at 1 µM
# [14] = molecular target: T5, cGMP-dependent protein kinase 1 (Homo sapiens) (UniProt Q13976); settings: at 0.1 µM
# T5 sequence (whole entry): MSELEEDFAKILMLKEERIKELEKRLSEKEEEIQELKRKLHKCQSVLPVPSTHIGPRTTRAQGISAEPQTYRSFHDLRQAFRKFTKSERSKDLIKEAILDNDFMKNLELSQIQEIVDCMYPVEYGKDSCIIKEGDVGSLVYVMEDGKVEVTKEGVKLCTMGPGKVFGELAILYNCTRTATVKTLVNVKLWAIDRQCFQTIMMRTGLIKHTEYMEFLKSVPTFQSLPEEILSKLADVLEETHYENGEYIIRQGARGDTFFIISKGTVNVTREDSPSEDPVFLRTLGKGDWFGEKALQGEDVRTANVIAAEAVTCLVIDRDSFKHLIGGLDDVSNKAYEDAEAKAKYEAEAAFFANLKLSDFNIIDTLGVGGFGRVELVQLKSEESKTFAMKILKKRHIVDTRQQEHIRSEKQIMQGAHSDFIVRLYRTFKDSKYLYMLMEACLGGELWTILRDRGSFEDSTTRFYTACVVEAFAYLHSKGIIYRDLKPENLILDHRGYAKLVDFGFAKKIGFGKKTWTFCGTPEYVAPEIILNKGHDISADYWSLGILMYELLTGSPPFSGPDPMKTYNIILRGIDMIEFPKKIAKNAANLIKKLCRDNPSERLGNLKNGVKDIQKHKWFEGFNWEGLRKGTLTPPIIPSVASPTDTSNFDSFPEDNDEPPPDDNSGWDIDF
# [15] = molecular target: T5, cGMP-dependent protein kinase 1 (Homo sapiens); settings: at 1 µM
# [16] = molecular target: T6, cGMP-dependent protein kinase 2 (Homo sapiens) (UniProt Q13237); settings: at 0.1 µM
# T6 sequence (whole entry): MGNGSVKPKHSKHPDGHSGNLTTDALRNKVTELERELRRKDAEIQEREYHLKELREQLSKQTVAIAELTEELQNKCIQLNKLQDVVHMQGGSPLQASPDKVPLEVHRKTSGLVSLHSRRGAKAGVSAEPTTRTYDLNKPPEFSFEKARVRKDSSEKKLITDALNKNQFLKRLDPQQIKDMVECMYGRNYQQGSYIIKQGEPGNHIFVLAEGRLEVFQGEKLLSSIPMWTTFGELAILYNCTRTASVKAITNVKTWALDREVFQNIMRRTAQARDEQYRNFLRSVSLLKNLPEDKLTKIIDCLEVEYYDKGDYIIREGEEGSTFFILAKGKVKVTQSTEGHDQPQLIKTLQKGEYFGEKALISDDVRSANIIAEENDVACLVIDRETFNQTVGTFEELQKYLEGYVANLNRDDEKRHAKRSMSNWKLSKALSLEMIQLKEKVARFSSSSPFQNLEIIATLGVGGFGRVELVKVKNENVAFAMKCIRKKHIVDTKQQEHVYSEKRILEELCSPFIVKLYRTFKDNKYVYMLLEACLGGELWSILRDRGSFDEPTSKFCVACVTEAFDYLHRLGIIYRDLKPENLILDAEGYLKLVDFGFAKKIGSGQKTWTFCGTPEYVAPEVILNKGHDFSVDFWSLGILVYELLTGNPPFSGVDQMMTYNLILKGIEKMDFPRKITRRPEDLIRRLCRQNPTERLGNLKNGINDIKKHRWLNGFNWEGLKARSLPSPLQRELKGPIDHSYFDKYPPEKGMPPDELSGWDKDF
# [17] = molecular target: T6, cGMP-dependent protein kinase 2 (Homo sapiens); settings: at 1 µM
# [18] = molecular target: T7, cAMP-dependent protein kinase catalytic subunit PRKX (Homo sapiens) (UniProt P51817); settings: at 0.1 µM
# T7 sequence (whole entry): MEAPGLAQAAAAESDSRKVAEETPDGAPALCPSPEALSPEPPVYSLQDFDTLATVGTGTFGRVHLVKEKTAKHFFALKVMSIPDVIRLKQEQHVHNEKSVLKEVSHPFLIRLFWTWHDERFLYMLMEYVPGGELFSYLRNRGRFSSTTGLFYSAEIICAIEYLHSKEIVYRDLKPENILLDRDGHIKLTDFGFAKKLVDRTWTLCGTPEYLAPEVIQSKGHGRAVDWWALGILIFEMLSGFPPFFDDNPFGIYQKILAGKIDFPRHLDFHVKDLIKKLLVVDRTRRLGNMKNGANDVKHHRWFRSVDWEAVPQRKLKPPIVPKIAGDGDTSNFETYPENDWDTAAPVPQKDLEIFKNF
# [19] = molecular target: T7, cAMP-dependent protein kinase catalytic subunit PRKX (Homo sapiens); settings: at 1 µM
# [20] = molecular target: Rho-associated protein kinase 1 (Homo sapiens) (UniProt Q13464); settings: at 0.1 µM;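 note: values are mean percent inhibition of ROCK1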
# Rho-associated protein kinase 1 (Homo sapiens), sequence (Q13464 2-1354 limits assumed): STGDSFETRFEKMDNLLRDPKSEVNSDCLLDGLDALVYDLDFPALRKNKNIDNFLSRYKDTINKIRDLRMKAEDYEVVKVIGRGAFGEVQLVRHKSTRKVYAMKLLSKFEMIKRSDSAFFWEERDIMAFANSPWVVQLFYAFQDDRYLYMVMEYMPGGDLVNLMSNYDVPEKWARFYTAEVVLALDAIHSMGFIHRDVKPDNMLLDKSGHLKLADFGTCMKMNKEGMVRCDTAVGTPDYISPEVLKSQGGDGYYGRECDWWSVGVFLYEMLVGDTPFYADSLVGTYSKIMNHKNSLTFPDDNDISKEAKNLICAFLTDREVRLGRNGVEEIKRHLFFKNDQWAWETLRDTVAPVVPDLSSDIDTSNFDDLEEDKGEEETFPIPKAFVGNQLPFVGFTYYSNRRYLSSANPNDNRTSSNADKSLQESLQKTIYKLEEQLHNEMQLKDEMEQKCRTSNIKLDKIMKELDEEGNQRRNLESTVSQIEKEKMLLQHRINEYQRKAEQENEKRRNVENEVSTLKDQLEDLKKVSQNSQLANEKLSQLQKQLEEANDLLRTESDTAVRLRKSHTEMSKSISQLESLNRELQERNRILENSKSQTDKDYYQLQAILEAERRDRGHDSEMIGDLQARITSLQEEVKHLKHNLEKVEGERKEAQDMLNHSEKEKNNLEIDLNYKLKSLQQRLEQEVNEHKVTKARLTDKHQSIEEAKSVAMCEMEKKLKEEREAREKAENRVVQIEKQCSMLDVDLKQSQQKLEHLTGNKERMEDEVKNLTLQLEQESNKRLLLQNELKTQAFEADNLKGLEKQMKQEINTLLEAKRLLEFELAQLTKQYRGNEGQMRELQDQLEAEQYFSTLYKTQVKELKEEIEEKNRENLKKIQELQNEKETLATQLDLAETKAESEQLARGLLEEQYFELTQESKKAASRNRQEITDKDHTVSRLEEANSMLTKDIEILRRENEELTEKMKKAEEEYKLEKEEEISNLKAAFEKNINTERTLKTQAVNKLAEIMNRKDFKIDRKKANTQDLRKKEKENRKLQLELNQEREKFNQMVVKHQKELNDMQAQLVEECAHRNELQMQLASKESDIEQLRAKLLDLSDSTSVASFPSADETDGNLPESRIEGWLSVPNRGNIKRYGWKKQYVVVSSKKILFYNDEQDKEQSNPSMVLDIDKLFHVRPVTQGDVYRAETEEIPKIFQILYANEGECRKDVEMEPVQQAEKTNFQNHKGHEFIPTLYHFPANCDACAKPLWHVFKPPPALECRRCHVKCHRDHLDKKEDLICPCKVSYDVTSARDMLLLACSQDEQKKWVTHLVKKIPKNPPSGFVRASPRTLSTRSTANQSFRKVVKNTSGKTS
SMILES,inhibition [1] [%],inhibition [2] [%],inhibition [3] [%],inhibition [4] [%],inhibition [5] [%],inhibition [6] [%],inhibition [7] [%],inhibition [8] [%],inhibition [9] [%],inhibition [10] [%],inhibition [11] [%],inhibition [12] [%],inhibition [13] [%],inhibition [14] [%],inhibition [15] [%],inhibition [16] [%],inhibition [17] [%],inhibition [18] [%],inhibition [19] [%],inhibition [20] [%]
CCn1c(-c2nonc2N)nc2c(C#CC(C)(C)O)nc(CN3CCCC3)cc21,8.24,0.19,1.41,2.28,7.85,3.25,6.65,1.55,5.93,1.71,6.86,1.31,6.41,4.4,10.7,5.6,37.8,10.5,42,0.15
c1cnn2ncc(-c3ccnc(Nc4ccc5c(c4)OCCO5)n3)c2c1,9.81,2.88,1.82,2.63,5.92,0.79,5.22,6.99,45.1,5.55,38.2,7.82,50.5,4.87,18.9,1.98,8.51,1.25,2.29,1.28
CS(=O)(=O)CCNCc1ccc(-c2ccc3ncnc(Nc4ccc(OCc5cccc(F)c5)c(C(F)(F)F)c4)c3c2)o1,4.01,2.77,0.63,2.4,2.71,1.67,2.44,4.99,3.72,4.63,5.13,4.32,3.88,2.84,5.15,1.78,3.11,2.44,4.07,1.46
